# Rows were chosen to be rich in hits. Some 3.6% of all compounds tested hit in one or more screens of this group.
# PLK1 PBD inh: qHTS for Inhibitors of PLK1-PDB (polo-like kinase 1 - polo-box domain): Primary Screen | actives 2.8% (n = 360,000) | Serine/threonine-protein kinase PLK1 (Homo sapiens), P53350 | Plk1 PBD binding of FITC phosphopeptide, fluorescence polarization | Potency, µM, inactives show max response, negative = inhibition, hits mostly inhibitors | AID 720504, 2013; further: potency means the concentration at half of the fitted maximal effect; series mostly up to about 57 µM; on the % scale 0 is the no-effect control and ±100 the full control effect; nearly all actives have a fitted effect of over 65% in size
# KAT2A inh: qHTS Assay for Inhibitors of GCN5L2 | Histone acetyltransferase KAT2A (Homo sapiens), Q92830 | GCN5L2 HAT assay, ThioGlo1 CoA-SH fluorescence | Potency, µM (doses to about 58.9 µM), for inactives: at the highest dose activity change, negative = inhibition, usual class: inhibitors | actives 0.21% (n = 390,000) | AID 504327, 2011; further: potency means the concentration at half of the fitted maximal effect; on the % scale 0 is the no-effect control and ±100 the full control effect
#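 Enzyme at 20nM final was mixed with library compounds for 15 min at room temperature. Peptide H3(1-25) at 75uM, acetyl-CoA at 70uM and ThioGlo1 at 50uM were then added. Plates were read immediately and after 20 min (Ex340nm/Em540nm).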
# VDR inh: Inhibitors of the vitamin D receptor (VDR): qHTS; AID 504847, 2011; VDR-SRC2-3 peptide fluorescence polarization, 2 h; actives 0.93% (n = 400,000); Potency, µM, inactives show max response, negative = inhibition, usual class: inhibitors; further: potency means the concentration at half of the fitted maximal effect; on the % scale 0 is the no-effect control and ±100 the full control effect
# Target sequence (P11473 whole entry, looked up): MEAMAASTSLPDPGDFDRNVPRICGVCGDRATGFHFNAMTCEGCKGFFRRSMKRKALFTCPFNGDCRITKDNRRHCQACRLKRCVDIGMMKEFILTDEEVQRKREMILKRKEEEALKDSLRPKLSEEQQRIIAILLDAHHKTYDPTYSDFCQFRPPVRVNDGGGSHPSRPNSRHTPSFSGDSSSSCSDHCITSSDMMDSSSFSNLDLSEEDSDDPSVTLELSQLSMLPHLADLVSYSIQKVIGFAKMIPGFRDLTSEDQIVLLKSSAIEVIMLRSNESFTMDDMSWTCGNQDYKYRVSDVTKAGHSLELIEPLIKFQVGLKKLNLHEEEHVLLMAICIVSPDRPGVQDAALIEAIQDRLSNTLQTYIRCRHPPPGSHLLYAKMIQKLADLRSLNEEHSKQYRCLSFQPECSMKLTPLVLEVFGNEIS
#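 FP read-out; VDR + SRC2-3 coactivator peptide; 23 nl compound by pintool; 2 h RT incubation; reagents held at 4 deg C, protected from light.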
# Rango-impB inh: qHTS Assay for Inhibitors of Rango (Ran-regulated importin-beta cargo) - Importin beta complex formation. Potency, µM (series often up to 92.2 µM), for inactives: top-dose inhibition of complex formation. actives 0.031% (n = 340,000). Rango CFP/YFP FRET sensor + importin beta, 45 min. Importin subunit beta-1 (Homo sapiens), Q14974; calls by dose curve;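 further: potency means the concentration at half of the fitted maximal effect; 0% = DMSO wells and 100% = buffer wells lacking importin beta; nearly all actives have a fitted effect of over 15% in size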
#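 FRET biosensor (snurportin 1 IBB flanked by EYFP and cerulean), 50 nM, with compound 5 min, then 0.125 microM importin beta in PBS, 1 mM DTT, 0.02% Tween-20, 0.1% BSA. CFP/YFP ratio read after 45 min at room temperature; pre-read flags interference.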
# PI5P4Ka inh: qHTS for Inhibitors of phosphatidylinositol 5-phosphate 4-kinase (PI5P4K) | Phosphatidylinositol 5-phosphate 4-kinase type-2 alpha (Homo sapiens), P48426 | PI5P4Kalpha enzyme, ADP-Glo luminescence, 60 min; stronger effect = lower value | max response, % | actives 1.2% (n = 330,000) | AID 652105, 2013; active means max response of -50% or lower; inconclusive means between -30% and -50%; inactive means -30% or higher; further: value at the top dose of about 77 µM; on the % scale 0 is the no-effect control and ±100 the full control effect
#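 Luminescence from ADP-Glo served as readout of PI5P4Kalpha activity in a qHTS format. Reaction: enzyme, substrate, compound, ATP at 5 microM final, 60 min at RT.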
# Rango dissoc inh: qHTS Assay for Inhibitors of RanGTP induced Rango (Ran-regulated importin-beta cargo) - Importin beta complex dissociation | Snurportin-1 (Homo sapiens) + GTP-binding nuclear protein Ran (Homo sapiens) + Importin … | Biochemical FRET Rango-importin beta, RanGTP-induced dissociation | Potency, µM (highest dose often 46.1 µM), for the others: at the top dose activity change, negative = inhibition | actives 0.071% (n = 340,000) | AID 540253, 2011; calls by dose curve; further: potency means the concentration at half of the fitted maximal effect; % of control where 0% means no effect; nearly all actives have a fitted effect of over 45% in size
#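 Quantitative HTS using a FRET biosensor: 0.1 uM Rango, 0.25 uM importin beta, 0.6 uM Ran, 2 mM GTP, 0.2 uM RCC1 final, PBS with DTT, Tween-20 and BSA. Post-read taken 45 min after Ran addition.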
# * = called active by the depositor; ? = inconclusive; nt = not tested or not shown. Unless noted, the call rests on the fitted dose curve; in most records, active means well fitted curve in the direction sought with a large enough effect; inconclusive means small, poorly fitted or top-dose-only effect, or another doubt; inactive means no such curve, though single readings can be large; an effect the other way counts as inactive or inconclusive.
SMILES,PLK1 PBD inh,KAT2A inh,VDR inh,Rango-impB inh,PI5P4Ka inh,Rango dissoc inh
CCC(Sc1nc2c(sc3ccccc32)c(=O)n1CCc1ccc(OC)c(OC)c1)C(=O)N(CC)CC (stereo unspecified),nt,-4%,12%,nt,nt,nt
CCN(CC)C(=O)Cn1c(=O)n(-c2ccc(Cl)cc2)c(=O)c2c3c(sc21)CCCCC3,nt,1%,-12%,nt,nt,nt
COc1ccccc1C(c1nnnn1Cc1ccco1)N1CCN(c2cccc(C)c2C)CC1 (stereo unspecified),-23%,-10%,-24%,-5%,0,-6%
O=C(CN1C(=O)/C(=C\C=C\c2ccccc2)SC1=S)Nc1ccc(F)cc1,-1%,-1%,-1%,12%,-7,-11%
O=[N+]([O-])c1ccc(Sc2cccc3cccnc23)c([N+](=O)[O-])c1,6.7µM*,-1%,?,2%,-1,1%
CCOC(=O)c1cc([N+](=O)[O-])c([N+](=O)[O-])cc1NC(C)=O,8.4µM*,-4%,?,-1%,0,12%
Cc1c(NC(=O)C(C)OC(=O)/C=C/c2ccco2)c(=O)n(-c2ccccc2)n1C (stereo unspecified),27µM*,-9%,?,-2%,-13,4%
COCCOC(=O)c1[nH]c2c(c1C)C(=O)C(C(=O)OC)C(C)C2 (stereo unspecified),-11%,-1%,-17%,0%,1,-11%
Cc1cccc(C(=O)Nc2cccc(C(=O)OCc3cc(=O)n4ccsc4n3)c2)c1,nt,5%,21%,nt,nt,nt
O=C1CC[C@H](C(=O)O)N1,nt,14%,0%,nt,nt,nt
CCOc1ccc(/C=C2\CCc3ccccc3C2=O)cc1,-8%,-1%,1%,0%,1,13%
Clc1cccc(CSc2nnc(C3CCNCC3)o2)c1,nt,-7%,0%,nt,nt,nt
COc1cccc(NC(=O)Cn2c(=O)n(CCCCC(=O)NCc3ccc4c(c3)OCO4)c(=O)c3ccccc32)c1,nt,2%,-23%,nt,nt,nt
COc1ccc(NS(=O)(=O)c2ccc(O)c(NC(=O)c3cc4c(C)nn(-c5ccc(F)cc5)c4s3)c2)cc1,75µM*,?,-11%,-4%,-25,-13%
CCCCCCCCC1=NCCc2c1[nH]c1ccccc21,24µM*,6%,?,?,?,-22%
CCCCNC(=O)CCCN1C(=O)c2ccccc2Sc2ncccc21,nt,0%,2%,nt,nt,nt
S=c1[nH]nc(Nc2ccccc2Cl)s1,19µM*,25µM*,-11%,1%,-78*,1%
CC1=CC(=NOC(=O)c2cccc([N+](=O)[O-])c2)C=C(C)C1=O,6.7µM*,-16%,?,0%,-16,11%
COC(=O)/C=C/c1cc(O)ccc1O,nt,-9%,-6%,nt,nt,nt
O=C(O)c1cccc(N2C(=O)c3cc([N+](=O)[O-])cc4cc([N+](=O)[O-])cc(c34)C2=O)c1,8.4µM*,?,56µM*,3%,-73*,-9%
O=C(O)COc1ccccc1C=NNC(=O)c1ccc(NS(=O)(=O)c2cccs2)cc1,-1%,-10%,5%,-1%,-57*,-1%
O=C(CNC(=O)c1ccccc1)Sc1ccccc1,4.7µM*,nt,45µM*,0%,-3,-2%
O=C(/C=C/c1cccs1)c1ccc(Br)cc1,-16%,-10%,50µM*,0%,24,15%
CCOC(=O)c1ccc(N2C(=O)c3n[nH]c(-c4ccco4)c3C2c2ccc(OCC)cc2)cc1 (stereo unspecified),nt,-13%,-4%,nt,nt,nt

# Screening data: PubChem BioAssay, National Center for Advancing Translational Sciences (NCATS)
